In PubChem BioAssay (Tox21):
Where “and” joins values, the source holds several entries; their conditions need not be identical. Identical values can stand only once. Inconclusive results are not listed. A call without a number means that no potency is given here. The source holds several records for some structures; these can differ, active in one and inactive in another. Calls of active or inactive are those of the source. Unless noted, calls follow the shape of the full dose curve.

How the values were obtained:
[1] = Nuclear factor erythroid 2-related factor 2/antioxidant responsive element (Nrf2/ARE) small molecule agonists: luciferase reporter gene qHTS assay in human keratinocytes (AID 1919969); also: nearly all actives have a fitted effect of over 35% in size; also: potency is read from the fitted curve at half-maximal effect
[2] = biological target: Gonadotropin-releasing hormone receptor (Homo sapiens) (UniProt P30968); experiment: Human gonadotropin-releasing hormone receptor (GnRHR) small molecule agonists, calcium flux assay in GnRHR-HEK293 cells (AID 1920063); also: nearly all actives have a fitted effect of over 35% in size
Sequence of Gonadotropin-releasing hormone receptor (Homo sapiens) (P30968 whole entry, looked up): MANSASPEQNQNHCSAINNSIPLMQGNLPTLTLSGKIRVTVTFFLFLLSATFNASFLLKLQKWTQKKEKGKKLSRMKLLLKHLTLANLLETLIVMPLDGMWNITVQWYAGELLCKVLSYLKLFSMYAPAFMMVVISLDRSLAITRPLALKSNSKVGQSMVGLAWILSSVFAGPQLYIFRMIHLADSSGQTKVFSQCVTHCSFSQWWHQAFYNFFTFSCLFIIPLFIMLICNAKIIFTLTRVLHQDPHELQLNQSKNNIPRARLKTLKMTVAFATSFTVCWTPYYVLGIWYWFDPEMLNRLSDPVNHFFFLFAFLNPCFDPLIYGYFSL
Procedure, shortened: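 Cells: HEK293 stably expressing human GnRHR. Steps: overnight (18 h) culture, 1 h calcium dye loading at 37 C, compound addition, kinetic fluorescence read at 480/540 nm. Each compound tested at 15 concentrations in triplicate.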

[3] = biological target: KiSS-1 receptor (Homo sapiens) (UniProt Q969F8); experiment: Human kisspeptin (KISS1R) small molecule agonists, calcium flux assay in KISS1R-HEK293 cells (AID 1920064; active = well fitted activation curve with a large enough effect in the repeat runs)
Sequence of KiSS-1 receptor (Homo sapiens) (Q969F8 whole entry, looked up): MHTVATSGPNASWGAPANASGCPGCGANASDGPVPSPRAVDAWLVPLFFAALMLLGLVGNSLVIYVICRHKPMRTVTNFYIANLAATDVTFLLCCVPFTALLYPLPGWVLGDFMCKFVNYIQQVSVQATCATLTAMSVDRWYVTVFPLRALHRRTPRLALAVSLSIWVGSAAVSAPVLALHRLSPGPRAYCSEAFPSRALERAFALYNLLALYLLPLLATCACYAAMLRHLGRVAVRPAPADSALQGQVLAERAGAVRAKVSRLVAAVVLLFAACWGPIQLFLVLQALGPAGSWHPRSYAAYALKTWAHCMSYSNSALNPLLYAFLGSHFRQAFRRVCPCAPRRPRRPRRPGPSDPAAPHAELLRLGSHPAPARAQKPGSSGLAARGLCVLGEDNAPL
Procedure, shortened: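 Cells plated and incubated 18 h; dye added, 1 h at 37 C; compounds in DMSO pinned in; signal read at 480/540 nm every second for 3 min. Each compound tested at 15 concentrations in triplicate.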

[4] = G protein-coupled receptor (GPCR) small molecule agonists, calcium flux assay: HEK293 wild type cell line counter screen (AID 1920065)
Procedure, shortened: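 Counter-screen of the Tox21 10K library for non-specific calcium release: dye-loaded cells received compounds in DMSO and were monitored by kinetic fluorescence (480/540 nm, 3 min). Fifteen concentrations, run in triplicate.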

[5] = p53 small molecule agonists, cell-based qHTS assay with human liver microsomes (AID 1963577);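 also: p53 response element beta-lactamase reporter cells with liver microsomes plus NADPH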
Procedure, shortened: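 Metabolically competent format: test substances, human liver microsomes and NADPH (both 0.5 mg/mL final) incubated with p53RE-bla cells 16 h at 37 C. Beta-lactamase reporter signal then quantified by fluorescence.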

[6] = p53 small molecule agonists, cell-based qHTS assay with rat liver microsomes (AID 1963578)
Procedure, shortened: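 Each plate received p53RE-bla cells, then compound, then rat liver microsomes and NADPH (both 0.5 mg/mL final). Plates were held 16 h at 37 C, and beta-lactamase activity was detected with LiveBLAzer over 2 h.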

[7] = p53 small molecule agonists, cell-based qHTS assay with human liver microsomes: qHTS cell viability counter screen (AID 1963579); also: nearly all actives have a fitted effect of over 45% in size; also: potency is read from the fitted curve at half-maximal effect
Procedure, shortened: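 Tox21 library compounds, delivered from DMSO stocks, were tested on p53RE-bla cells together with 0.5 mg/mL human liver microsomes and 0.5 mg/mL NADPH (final) over 16 h at 37 C; CellTiter-Glo luminescence served as the cytotoxicity measure.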

[8] = p53 small molecule agonists, cell-based qHTS assay with rat liver microsomes: qHTS cell viability counter screen (AID 1963580); also: nearly all actives have a fitted effect of over 45% in size; also: potency is read from the fitted curve at half-maximal effect
Procedure, shortened: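 Intracellular ATP, by CellTiter-Glo luminescence, defines viability. HCT-116 p53RE-bla cells, 4,000 per well, were compound-treated in the presence of rat liver microsomes and NADPH for 16 h at 37 C.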

[9] = p53 small molecule agonists, cell-based qHTS assay: qHTS cell viability counter screen (AID 1963581); also: nearly all actives have a fitted effect of over 45% in size; also: potency is read from the fitted curve at half-maximal effect
Procedure, shortened: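 Cells: HCT-116 with p53 response element-driven beta-lactamase. Treatment: 16 h, 37 C, compounds in DMSO. Read: CellTiter-Glo luminescence after 30 min RT.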

[10] = p53 small molecule agonists, cell-based qHTS assay (AID 1963582; active = well fitted activation curve with a large enough effect in the signal ratio in the repeat runs, not every such curve was filed as active; the % refers to the signal ratio)
Procedure, shortened: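 Quantitative HTS in p53RE-bla cells: after a 5 h settling period, compounds delivered in DMSO were left on cells for 16 h at 37 C, and reporter induction was measured as fluorescence following 2 h substrate loading.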

[11] = biological target: 5-hydroxytryptamine receptor 2A (Homo sapiens) (UniProt P28223); experiment: 5-hydroxytryptamine receptor 2A (HTR2A) small molecule antagonists, cell-based qHTS assay (AID 1963586); also: nearly all actives have a fitted effect of over 45% in size; also: potency is read from the fitted curve at half-maximal effect
Sequence of 5-hydroxytryptamine receptor 2A (Homo sapiens) (P28223 whole entry, looked up): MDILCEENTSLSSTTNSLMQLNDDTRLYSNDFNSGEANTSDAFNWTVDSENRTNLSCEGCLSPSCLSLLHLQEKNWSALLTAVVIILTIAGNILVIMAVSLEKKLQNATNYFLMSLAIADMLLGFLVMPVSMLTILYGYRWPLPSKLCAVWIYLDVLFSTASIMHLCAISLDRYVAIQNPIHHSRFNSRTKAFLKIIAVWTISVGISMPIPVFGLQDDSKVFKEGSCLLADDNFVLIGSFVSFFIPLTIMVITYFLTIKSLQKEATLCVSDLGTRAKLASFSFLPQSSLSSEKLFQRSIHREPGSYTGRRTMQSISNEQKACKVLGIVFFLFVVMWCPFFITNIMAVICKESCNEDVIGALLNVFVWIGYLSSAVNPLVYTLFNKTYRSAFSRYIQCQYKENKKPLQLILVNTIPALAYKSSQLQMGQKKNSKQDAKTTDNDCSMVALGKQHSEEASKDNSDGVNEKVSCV
Procedure, shortened: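 Antagonist-mode intracellular calcium assay: DOI (4 nM) added after 5 min compound pre-incubation at room temperature to dye-loaded HTR2A-CHO cells. Fluorescence followed for 3 min, sampled every second.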

[12] = biological target: 5-hydroxytryptamine receptor 2A (Homo sapiens) (UniProt P28223); experiment: 5-hydroxytryptamine receptor 2A (HTR2A) small molecule agonists, cell-based qHTS assay (AID 1963587); also: nearly all actives have a fitted effect of over 30% in size; also: potency is read from the fitted curve at half-maximal effect
Procedure, shortened: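 Kinetic calcium-flux fluorescence (2 min, 1 sec intervals) after compound addition in agonist mode. HTR2A-CHO cells were cultured 18 h, then dye-loaded 1 h at 37 C.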

[13] = biological target: Muscarinic acetylcholine receptor M1 (Homo sapiens) (UniProt P11229); experiment: Cholinergic receptor muscarinic 1 (CHRM1) small molecule antagonists, cell-based qHTS assay (AID 1963588); also: nearly all actives have a fitted effect of over 40% in size; also: potency is read from the fitted curve at half-maximal effect
Sequence of Muscarinic acetylcholine receptor M1 (Homo sapiens) (P11229 whole entry, looked up): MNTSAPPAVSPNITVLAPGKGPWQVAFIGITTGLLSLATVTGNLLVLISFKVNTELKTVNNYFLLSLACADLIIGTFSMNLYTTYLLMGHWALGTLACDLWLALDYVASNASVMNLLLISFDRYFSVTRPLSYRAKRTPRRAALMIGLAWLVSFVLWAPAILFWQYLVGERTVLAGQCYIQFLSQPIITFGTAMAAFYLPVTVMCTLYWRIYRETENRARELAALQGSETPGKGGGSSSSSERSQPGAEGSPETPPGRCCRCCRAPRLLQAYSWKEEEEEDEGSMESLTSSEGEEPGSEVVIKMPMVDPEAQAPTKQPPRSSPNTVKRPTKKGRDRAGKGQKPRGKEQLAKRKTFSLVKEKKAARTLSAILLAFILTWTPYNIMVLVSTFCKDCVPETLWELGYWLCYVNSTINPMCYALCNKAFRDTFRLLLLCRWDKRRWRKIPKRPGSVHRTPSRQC
Procedure, shortened: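 CHRM1-CHO calcium-flux assay, antagonist mode. Cells were seeded 18 h, dye-loaded 1 h at 37 C and given compound for 5 min at RT, then acetylcholine was added at 50nM. FDSS fluorescence was read 3 min; 15 concentrations, three runs.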

[14] = biological target: Muscarinic acetylcholine receptor M1 (Homo sapiens) (UniProt P11229); experiment: Cholinergic receptor muscarinic 1 (CHRM1) small molecule agonists, cell-based qHTS assay (AID 1963589); also: nearly all actives have a fitted effect of over 35% in size
Procedure, shortened: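 Agonist-mode qHTS in CHO cells stably carrying human muscarinic M1. Intracellular calcium is tracked by fluorescence every second after compound transfer; each compound runs at 15 concentrations in three independent runs.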

[15] = biological target: D(2) dopamine receptor (Homo sapiens) (UniProt P14416); experiment: Dopamine D2 receptor (DRD2) small molecule agonists, cell-based qHTS assay (AID 1963594); also: nearly all actives have a fitted effect of over 35% in size
Sequence of D(2) dopamine receptor (Homo sapiens) (P14416 whole entry, looked up): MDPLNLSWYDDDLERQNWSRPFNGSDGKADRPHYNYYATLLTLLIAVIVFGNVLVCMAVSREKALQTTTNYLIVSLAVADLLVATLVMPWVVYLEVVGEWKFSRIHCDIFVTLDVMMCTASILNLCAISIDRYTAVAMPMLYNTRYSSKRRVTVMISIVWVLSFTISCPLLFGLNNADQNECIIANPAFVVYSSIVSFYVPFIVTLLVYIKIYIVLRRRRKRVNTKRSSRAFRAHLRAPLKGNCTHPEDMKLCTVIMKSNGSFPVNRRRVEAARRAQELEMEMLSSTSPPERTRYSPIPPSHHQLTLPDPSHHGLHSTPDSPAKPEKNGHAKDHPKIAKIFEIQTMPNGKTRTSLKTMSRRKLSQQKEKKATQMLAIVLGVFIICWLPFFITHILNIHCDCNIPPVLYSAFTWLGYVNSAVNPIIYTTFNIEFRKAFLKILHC
Procedure, shortened: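 cAMP accumulation in DRD2-HEK293 cells measured by HTRF after 1 h detection; compounds added 10 min before NKH477 (200nM […]) forskolin-analogue stimulation, 30 min at room temperature, with Ro20-1724 present at 0.1 mM final.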

[16] = biological target: D(2) dopamine receptor (Homo sapiens) (UniProt P14416); experiment: Dopamine D2 receptor (DRD2) small molecule antagonists, cell-based qHTS assay (AID 1963595; active = well fitted inhibition curve with a large enough effect in the signal ratio in the repeat runs, with a control signal flat; the % refers to the signal ratio; also: potency is read from the fitted curve at half-maximal effect)
Procedure, shortened: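 Readout: HTRF cAMP, cAMP-d2 competing with cellular cAMP for anti-cAMP cryptate, read after 1 h. Cells: DRD2-HEK293. Conditions: 0.1 mM Ro20-1724, 12 nM quinpirole, 200 nM NKH477, 30 min RT.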

[17] = biological target: Beta-2 adrenergic receptor (Homo sapiens) (UniProt P07550); experiment: Adrenergic beta2 receptor (ADRB2) small molecule antagonists, cell-based qHTS assay (AID 1963592); also: nearly all actives have a fitted effect of over 50% in size; also: potency is read from the fitted curve at half-maximal effect
Sequence of Beta-2 adrenergic receptor (Homo sapiens) (P07550 whole entry, looked up): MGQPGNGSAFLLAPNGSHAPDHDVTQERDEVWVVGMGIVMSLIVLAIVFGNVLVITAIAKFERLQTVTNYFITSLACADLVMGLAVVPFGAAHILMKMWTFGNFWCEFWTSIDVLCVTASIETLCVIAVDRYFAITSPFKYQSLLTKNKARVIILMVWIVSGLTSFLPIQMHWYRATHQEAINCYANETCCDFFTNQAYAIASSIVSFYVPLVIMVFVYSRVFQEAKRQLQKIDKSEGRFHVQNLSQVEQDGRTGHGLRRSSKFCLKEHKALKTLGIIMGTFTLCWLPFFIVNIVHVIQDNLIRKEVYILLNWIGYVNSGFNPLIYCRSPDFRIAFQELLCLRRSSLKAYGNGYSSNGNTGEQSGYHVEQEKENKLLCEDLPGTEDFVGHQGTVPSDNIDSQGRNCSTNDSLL
Procedure, shortened: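 Cells (CHO, stable ADRB2 overexpression) incubated 18-20hr at 37C; compounds added from DMSO; agonist mix (1nM isoproterenol, 100uM IBMX, 25uM Ro-20-1724) added; 0.5hr RT; d2-cAMP and anti-cAMP-cryptate added; 1hr RT; 665/615 nm read.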

[18] = biological target: Beta-2 adrenergic receptor (Homo sapiens) (UniProt P07550); experiment: Adrenergic beta2 receptor (ADRB2) small molecule agonists, cell-based qHTS assay (AID 1963593); also: potency is read from the fitted curve at half-maximal effect;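 as to activation: CHO cells stably overexpressing human ADRB2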
Procedure, shortened: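 CHO cells stably over-expressing ADRB2 were plated overnight at 37C, then dosed with compounds plus a stimulation mix containing 100uM IBMX and 25uM Ro-20-1724 for 0.5hr at room temperature. cAMP was measured by HTRF competition, 1hr.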

[19] = cAMP Responsive Elements (CRE) small molecule agonists, cell-based qHTS assay (AID 1963590)
Procedure, shortened: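 Agonist mode qHTS in CRE-bla HEK 293T cells: compounds dosed from DMSO for 3 h at 37 C/5% CO2, followed by LiveBLAzer B/G FRET substrate for 2 h at room temperature.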

[20] = cAMP Responsive Elements (CRE) small molecule antagonists, cell-based qHTS assay (AID 1963591; active = well fitted inhibition curve with a large enough effect in the signal ratio in the repeat runs, not every such curve was filed as active; the % refers to the signal ratio)
Procedure, shortened: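 Antagonist mode: test compounds are co-incubated with the adenylyl cyclase activator NKH477 (0.25 uM final) on CRE-bla HEK293T cells for 3 h at 37 °C, followed by LiveBLAzer substrate loading.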

SMILES	Potency [1]	Potency [2]	Potency [3]	Potency [4]	Potency [5]	Potency [6]	Potency [7]	Potency [8]	Potency [9]	Potency [10]	Potency [11]	Potency [12]	Potency [13]	Potency [14]	Potency [15]	Potency [16]	Potency [17]	Potency [18]	Potency [19]	Potency [20]
CC(C)NCC(O)c1ccc(N)c(C#N)c1 (stereo not given)	inactive	inactive	inactive	inactive	inactive	inactive	inactive	inactive	inactive	inactive	18.3 µM (active)	7.56 µM (active)	inactive	inactive	inactive	0.0047 µM (active)	–	–	–	–
C[C@@H](Oc1ccc(Cl)cc1Cl)C(=O)O	inactive	inactive	inactive	inactive	inactive	inactive	inactive	inactive	inactive	–	–	inactive	inactive	inactive	inactive	inactive	inactive	–	–	–
O=C(N[C@H](c1ccccc1)[C@@H]1CN2CCC1CC2)c1c(Cl)ccc(C(F)(F)F)c1Cl	inactive	inactive	inactive	inactive	inactive	inactive	inactive	inactive	inactive	inactive	inactive	inactive	–	inactive	–	inactive	inactive	inactive	–	–
CCCN(CCCl)c1c([N+](=O)[O-])cc(C(F)(F)F)cc1[N+](=O)[O-]	inactive	inactive	inactive	inactive	inactive	inactive	inactive	inactive	inactive	inactive	–	inactive	–	inactive	inactive	inactive	inactive	inactive	inactive	inactive
N#C/C=C/c1ccccc1	inactive	inactive	inactive	inactive	inactive	inactive	inactive	inactive	inactive	–	inactive	inactive	inactive	inactive	inactive	inactive	inactive	inactive	inactive	inactive
N#CCCSCCC#N	inactive	inactive	inactive	inactive	inactive	inactive	inactive	inactive	inactive	inactive	inactive	inactive	inactive	inactive	inactive	inactive	inactive	inactive	inactive	–
C[C@]12CC[C@H]3[C@@H](CCC4=CC(=O)CC[C@@H]43)[C@@H]1CC[C@@H]2OC(=O)CCc1ccccc1	inactive	inactive	inactive	inactive	inactive	inactive	inactive	inactive	inactive	inactive	inactive	inactive	2.31 µM (active)	inactive	inactive	inactive	inactive	–	inactive	–
CC[C@@H](CO)NC(=O)[C@@H]1C=C2c3cccc4[nH]cc(c34)C[C@H]2N(C)C1	inactive	inactive	inactive	inactive	inactive	inactive	inactive	inactive	inactive	inactive	–	–	–	–	–	–	–	–	inactive	inactive
ClC1=C(Cl)C2(Cl)C(CBr)CC1(Cl)C2(Cl)Cl (stereo not given)	inactive	inactive	inactive	inactive	inactive	inactive	inactive	inactive	inactive	inactive	inactive	inactive	inactive	–	inactive	inactive	inactive	inactive	inactive	inactive
CCN(CC)CCOC(=O)C(C)(c1ccccc1)c1ccccc1	inactive	inactive	inactive	inactive	inactive	inactive	inactive	inactive	inactive	inactive	–	inactive	0.013 µM (active)	inactive	inactive	inactive	inactive	–	inactive	inactive
ClC1=C(Cl)[C@]2(Cl)[C@@H]3[C@@H](Cl)[C@H]4O[C@H]4[C@@H]3C1(Cl)C2(Cl)Cl	inactive	inactive	inactive	inactive	inactive	inactive	inactive	inactive	inactive	–	inactive	inactive	inactive	–	–	–	–	61.1 µM (active)	–	–
CCSC(=O)Cl	inactive	inactive	inactive	inactive	inactive	inactive	inactive	inactive	inactive	inactive	–	inactive	–	inactive	inactive	inactive	inactive	–	inactive	inactive
Cc1nnc2n1-c1sc(CCC(=O)N3CCOCC3)cc1C(c1ccccc1Cl)=NC2	inactive	inactive	inactive	inactive	inactive	inactive	inactive	inactive	inactive	–	–	inactive	inactive	inactive	inactive	inactive	29.8 µM (active)	–	–	–
CC(=O)[O-].CC(=O)[O-].O.O.[Cd+2]	–	–	inactive	–	–	–	inactive	inactive	–	–	inactive	27.2 µM (active)	inactive	inactive	inactive	inactive	inactive	inactive	inactive	–
C[C@H]1O[C@@H](O[C@H]2[C@@H](O)C[C@H](O[C@H]3[C@@H](O)C[C@H](O[C@H]4CC[C@@]5(C)[C@H](CC[C@@H]6[C@@H]5CC[C@]5(C)[C@@H](C7=CC(=O)OC7)CC[C@]65O)C4)O[C@@H]3C)O[C@@H]2C)C[C@H](O)[C@@H]1O	61.5 nM (active) and 119 nM (active)	inactive	inactive	inactive	inactive	inactive	46.1 nM (active) and inactive	0.073 µM (active)	81.9 nM (active) and 79.3 nM (active)	–	–	–	–	–	inactive	inactive	inactive	inactive	–	–
